PD-1 reversal: reversal of PD-1 mediated T-cell inhibition | AID 2316 | activation, % (no concentration beside the values) | primary human CD4 T cells, PD-L1 beads, CellTiter-Glo 96 h | 29,000 tested, under 10 active; call rule not given here;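 further: 0% = median vehicle wells and 100% = positive control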
U2OS ROS induce: cancer cell ROS induction | U2OS ROS induction, H2DCF-DA fluorescence | ROS induction (% of piperlongumine), % at 10 µM | 46,000 tested, 2% active; in the data active means ROS induction above about 79%, passing the limit was not always enough;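 further: 0% = DMSO vehicle median and 100% = reference compound median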
The depositor's hits bear a star; / = no result shown. The full list was thinned out, with hits kept by preference.

SMILES	PD-1 reversal	U2OS ROS induce
C[C@@H]1CCCCO[C@@H](CN(C)C(=O)Nc2cccc3ccccc23)[C@@H](C)CN([C@H](C)CO)C(=O)c2cc(NC(=O)C3CCCCC3)ccc2O1	/	134*
CC(=O)Nc1ccc(Nc2ncnc3c2c(-c2ccccc2)cn3-c2cccc(C)c2)cc1	/	97*
COc1ccc(NC(=O)Nc2cccc3c2O[C@@H](CN(C)Cc2ccc(Cl)c(Cl)c2)[C@H](C)CN([C@@H](C)CO)C3=O)cc1	-6	96*
CC(=O)N1CCN(C2c3cccc4cccc(c34)C2NS(=O)(=O)c2ccc(Cl)cc2)CC1 (centres undefined)	/	5
COc1ccc([Si](C)(C)[C@@H]2[C@@H](CCn3cc([C@H](O)c4ccccc4)nn3)O[C@]3(C(=O)N(Cc4cccc(N5CCOC5=O)c4)c4ccccc43)[C@H]2C)cc1	/	116*
O=C(Oc1nc2ccccc2s1)c1ccccc1C(=O)c1ccccc1	/	-3
COCCOC(=O)N1C(=O)[C@@]2(c3ccccc31)[C@H](C(=O)N1CCN(c3ncccn3)CC1)[C@H]1C(=O)O[C@H](c3ccccc3)[C@H](c3ccccc3)N1[C@@H]2c1ccc(OCCO)cc1	/	105*
COCCOC(=O)N1C(=O)[C@@]2(c3cc(C#CC4=CCCCC4)ccc31)[C@H](c1ccc(OCCO)cc1)N1[C@H](c3ccccc3)[C@H](c3ccccc3)OC(=O)[C@H]1[C@@H]2C(=O)N1CCc2cc(OC)c(OC)cc2C1	/	39
COC(=O)CN1C=C(C(=O)OC)C(c2ccc(O)cc2)C(C(=O)OC)=C1	3	21
Cc1cc2c(cc1S(=O)(=O)N1CCc3ccccc31)OCC(=O)N2	/	18
COCCOC(=O)N1C(=O)[C@@]2(c3cc(C#CCNC(N)=O)ccc31)[C@H](C(=O)N1CCc3cc(OC)c(OC)cc3C1)[C@H]1C(=O)O[C@H](c3ccccc3)[C@H](c3ccccc3)N1[C@@H]2c1ccccc1OCCO	/	0
COc1cccc(-c2cnc3c(c2)C(=O)N([C@H](C)CO)C[C@H](C)[C@H](CN(C)C(=O)Nc2ccc4c(c2)OCO4)O3)c1	/	94*
O=C1CCC(C(=O)Nc2cc(F)cc(F)c2)=NN1	/	5
O=C(C(Sc1ccccc1)c1ccccc1)N1CCCc2ccccc21 (centres undefined)	/	6
O=C(CNc1ccc(Cc2ccncc2)cc1)c1cccc2ccccc12	/	-4
COc1ccccc1CN(C)C[C@H]1OCc2cnnn2CCCC(=O)N([C@@H](C)CO)C[C@H]1C	/	-1
COc1ccc(-n2c(C)nnc2SCC(=O)Nc2cccc(C(F)(F)F)c2)cc1	2	2
COCCOC(=O)N1C(=O)[C@@]2(c3cc(C#Cc4ccc(OC)cc4)ccc31)[C@H](C(=O)N1CCc3cc(OC)c(OC)cc3C1)[C@H]1C(=O)O[C@H](c3ccccc3)[C@H](c3ccccc3)N1[C@@H]2c1ccccc1OCCO	/	50
Cc1cccc(-c2nnc(SCC(=O)c3ccccc3)n2-c2ccccc2)c1	-2	3
Cc1cc(/C=C2/C(=N)N3C=CSC3=NC2=O)c(C)n1-c1ccccc1	/	220*
Cc1ccc(-n2nnc3c(SCC(=O)N4CCCC4)ncnc32)cc1	/	134*
C[C@@H]1CCCCO[C@@H](CN(C)Cc2ccc(C(F)(F)F)cc2)[C@@H](C)CN([C@H](C)CO)C(=O)c2cc(NC(=O)c3ccncc3)ccc2O1	/	98*
CS(=O)c1sc(C(=O)OCc2ccccc2)c2c1C(=O)CC(C)(C)C2 (centres undefined)	-7	0
C[C@@H]1CN([C@H](C)CO)C(=O)c2cccc(NC(=O)C3CCOCC3)c2O[C@H]1CN(C)Cc1ccc(-c2ccccc2)cc1	/	100*
O=C(CCCCC(=O)N/N=C/c1c(F)c(F)c(F)c(F)c1F)NO	/	145*
SMILES	PD-1 reversal	U2OS ROS induce
O=C(CCCCCCC(=O)N/N=C/c1ccc(O)c(O)c1)NO	/	3
O=C1O[C@H](c2ccccc2)[C@H](c2ccccc2)N2[C@H]1[C@@H](C(=O)N1CCCCCCC1)[C@]1(C(=O)Nc3ccccc31)[C@H]2c1ccccc1OCCO	/	48
C=CCN1C(=O)[C@]2(O[C@H](CCn3cc(CCO)nn3)[C@@H]([Si](C)(C)c3ccc(OC)cc3)[C@@H]2C)c2ccccc21	/	35
O=c1[nH]c(=S)c2c(n1Cc1ccco1)CCC2	/	-11
COc1ccc(CCN2C(=O)C(C)SC2c2cccnc2)cc1 (centres undefined)	/	-12
C[C@H](CO)N1C[C@H](C)[C@@H](CN(C)Cc2ccc(-c3ccccc3)cc2)Oc2ccc(NC(=O)c3ccncc3)cc2C1=O	4	19
COC(=O)CCCCCCC(=O)N/N=C/c1cccc(O)c1	/	6
COc1cccc(-c2cnc3c(c2)C(=O)N([C@H](C)CO)C[C@H](C)[C@H](CN(C)C(=O)Nc2ccc(F)cc2)O3)c1	/	29
Cc1nn(-c2ccccc2)c(C)c1Sc1n[nH]c(=O)[nH]c1=O	0	-1
CSc1cccc(NC(=O)C(C)N(c2ccc(C)cc2)S(C)(=O)=O)c1 (centres undefined)	-3	3
CCCNC(=O)OCN1C(=O)c2ccc(N)cc2C1=O	/	-3
C[C@@H]1CN([C@@H](C)CO)C(=O)c2cc(NC(=O)Cc3ccccc3)ccc2O[C@@H]1CN(C)Cc1ccc(-c2ccccc2)cc1	-4	60
C[C@@H]1CCCCO[C@@H](CN(C)C(=O)C2CCCCC2)[C@@H](C)CN([C@H](C)CO)C(=O)c2cc(NS(C)(=O)=O)ccc2O1	-1	91*
CCCn1c2ccccc2c2nnc(SCCCC(=O)c3ccc4c(c3)OCCO4)nc21	/	142*
O=C(CCCCCC(=O)Nc1ccccc1O)N/N=C/c1cc(Br)c(O)c(Br)c1	/	-3
COc1ccccc1-c1cc(C(F)F)n2ncc(C(=O)NCc3cccnc3)c2n1	-6	116*
CCOC(=O)c1c2c(n3ccccc13)C(=O)c1ccccc1C2=O	/	210*
CCOC(=O)CCCn1c(=O)c2cccn2c2ccccc21	/	1
C[C@H](CO)N1C[C@H](C)[C@H](CN(C)C(=O)Nc2ccccc2)Oc2ncc(-c3cccc(C(F)(F)F)c3)cc2C1=O	/	98*
COc1ccc(Cl)cc1CN1CCC(CNC(=O)Nc2cccc(Cl)c2)CC1	-10	12
O=C(CSc1ncnc2c1nnn2Cc1ccc(F)cc1)OCc1ccccc1	/	46
C[C@H](CO)N1C[C@H](C)[C@H](CN(C)C(=O)Nc2ccccc2)Oc2ncc(-c3cc4ccccc4o3)cc2C1=O	/	153*
COc1cc(O)c2c(=O)cc(-c3ccc(OC)c(-c4c(O)cc(O)c5c(=O)cc(-c6ccc(O)cc6)oc45)c3)oc2c1	/	179*
CCc1ccc2nc(Nc3nc4ccccc4c(=O)[nH]3)nc(C)c2c1	/	132*
C[C@@H]1CN([C@H](C)CO)C(=O)c2cccc(NS(=O)(=O)c3ccccc3)c2O[C@@H]1CN(C)Cc1ccc(Cl)c(Cl)c1	-2	27
CC1=C(C(=O)OCc2ccccc2)C(c2cccc(O)c2)C2=C(CC(c3ccccc3)CC2=O)N1 (centres undefined)	/	183*
